Measured values published in ChEMBL document CHEMBL1157539, “Thousands of chemical starting points for antimalarial lead identification” (Nature, 2010).
Where “and” joins values, the source holds several entries; their conditions need not be identical. Equal entries are not always repeated.

System: Plasmodium falciparum
Assay: GSK_TCMDC: Inhibition of Plasmodium falciparum Dd2 in whole red blood cells, using parasite LDH activity as an index of growth. Test compounds present at 2uM
Format: functional

Compound	Inhibition
CC(C)CNCc1cccc(-c2ccc(CN(C(=O)NC3CCCCC3)C3CCN(Cc4ccccc4)CC3)cc2)c1.O=C(O)C(F)(F)F	51%
O=C(/C=C/c1ccc(Cl)c(Cl)c1)NCC1CCC(CN2CCC(c3c[nH]c4ccccc34)CC2)CC1 (stereo not drawn)	93%
C[C@H](Cc1ccc(OCCCCCCOc2ccccc2)cc1)NC[C@H](O)c1cccc(Cl)c1.Cl	99%
O=C(C=C1c2ccccc2-c2ccccc21)NC1CCC(CN2CCC(c3c[nH]c4ccccc34)CC2)CC1 (stereo not drawn)	64% and 67%
Cc1cc(O)cc2c(C3CCN(CC4CCN(C(=O)/C=C/c5ccc(Cl)c(Cl)c5)CC4)CC3)c[nH]c12	100%
Cl.N#Cc1c(F)cc(N2CCC(NCC[C@H](N)Cc3ccc(F)c(F)c3)CC2)cc1F	26%
Oc1ccc2[nH]cc(C3=CCN(CCc4ccccc4)CC3)c2c1	60%
OC(CNCc1ccccc1OC(F)F)c1cccc(C(F)(F)F)c1 (stereo not drawn)	52%
Cc1cc(C(=O)NC2CCN(CC3(c4ccc(Cl)cc4)CCC3)CC2)on1	95%
COC(=O)c1ccc(CC(C)NCC(O)c2cccc(OCc3ccccc3)c2)cc1.Cl (stereo not drawn)	37%
CC(C)CNCc1cccc(-c2cccc(CN(C(=O)NC3CCCCC3)C3CCN(Cc4ccccc4)CC3)c2)c1.O=C(O)C(F)(F)F	87%
CC(Cc1ccc(NC(=O)CCNCc2ccccc2)cc1)NCCc1cccc(Cl)c1 (stereo not drawn)	100%
CCC1CN2CCc3cc(OC)c(OC)cc3C2CC1CC1NCCc2c1[nH]c1ccc(O)cc21 (stereo not drawn)	100%
